Laboratory results from the supplement of paper PMC11732987, “Enantioselective OTUD7B fragment discovery through chemoproteomics screening and high-throughput optimisation” (Communications Chemistry, 2025).

How the values were obtained:
Experiment in all cases: log2 ratio of Biotin-Ahx-Ub-VS probe labelling (fragment/DMSO); higher = less target engagement (more negative = stronger competition), active = hit call of the paper (q ≤ 0.05, log2 ratio ≤ -1)
Settings in all cases: compound concentration: 200 uM; treatment time: 3 h
USP42 = biological target: T1, USP42 (UniProt Q9H9J4)
T1 sequence (whole entry): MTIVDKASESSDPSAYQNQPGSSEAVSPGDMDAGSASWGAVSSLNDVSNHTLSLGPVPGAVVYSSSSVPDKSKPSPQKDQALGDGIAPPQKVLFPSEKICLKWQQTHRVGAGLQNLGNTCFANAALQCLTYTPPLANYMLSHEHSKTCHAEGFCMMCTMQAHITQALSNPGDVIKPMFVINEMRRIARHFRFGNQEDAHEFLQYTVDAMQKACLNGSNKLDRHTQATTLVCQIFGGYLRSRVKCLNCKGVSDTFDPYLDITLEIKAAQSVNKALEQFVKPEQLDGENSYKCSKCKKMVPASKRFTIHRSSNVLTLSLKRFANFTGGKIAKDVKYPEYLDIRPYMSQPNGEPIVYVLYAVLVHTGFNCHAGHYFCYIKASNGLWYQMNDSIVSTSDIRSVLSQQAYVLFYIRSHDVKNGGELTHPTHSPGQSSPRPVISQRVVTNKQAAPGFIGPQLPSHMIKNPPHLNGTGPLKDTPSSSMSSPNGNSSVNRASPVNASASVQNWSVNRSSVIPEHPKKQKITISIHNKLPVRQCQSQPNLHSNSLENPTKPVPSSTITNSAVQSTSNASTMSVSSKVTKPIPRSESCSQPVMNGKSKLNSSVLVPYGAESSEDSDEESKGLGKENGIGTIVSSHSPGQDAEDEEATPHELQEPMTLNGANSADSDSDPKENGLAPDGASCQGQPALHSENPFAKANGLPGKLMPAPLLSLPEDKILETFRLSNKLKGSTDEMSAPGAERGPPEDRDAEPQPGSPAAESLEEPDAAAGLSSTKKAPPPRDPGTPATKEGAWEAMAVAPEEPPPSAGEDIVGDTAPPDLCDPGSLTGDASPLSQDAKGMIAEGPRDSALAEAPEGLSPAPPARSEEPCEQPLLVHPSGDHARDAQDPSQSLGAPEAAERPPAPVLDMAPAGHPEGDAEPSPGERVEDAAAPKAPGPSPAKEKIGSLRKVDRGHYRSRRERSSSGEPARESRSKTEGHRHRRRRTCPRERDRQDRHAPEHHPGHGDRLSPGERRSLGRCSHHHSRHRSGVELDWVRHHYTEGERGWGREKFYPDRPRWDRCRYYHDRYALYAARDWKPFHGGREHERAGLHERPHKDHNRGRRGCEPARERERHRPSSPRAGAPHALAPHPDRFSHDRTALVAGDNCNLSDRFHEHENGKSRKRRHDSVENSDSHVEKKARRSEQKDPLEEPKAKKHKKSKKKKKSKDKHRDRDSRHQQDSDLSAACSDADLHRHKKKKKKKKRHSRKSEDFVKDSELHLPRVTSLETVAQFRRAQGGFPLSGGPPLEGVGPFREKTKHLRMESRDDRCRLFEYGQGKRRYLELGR
Outline: (§1)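 Labelled DUBs from HEK293T lysate were NeutrAvidin-enriched, digested with LysC and trypsin, and run by diaPASEF LC-MS/MS. Before that, each 495 µg sample in Tris/CHAPS/IGEPAL buffer with protease inhibitors was treated in triplicate with fragment at 200 µM or vehicle for 3 h, then with Biotin-Ahx-Ub-VS at 0.5 µM final for 1 h. Values are average log2 ratios of fragment over vehicle by unpaired t-test, based on global-median-normalised Spectronaut label-free quantities from proteins with ≥2 unique peptides.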

USP46 = USP46 (UniProt P62068)
Outline: as §1

USP47 = biological target: T2, USP47 (UniProt Q96K76)
T2 sequence (whole entry): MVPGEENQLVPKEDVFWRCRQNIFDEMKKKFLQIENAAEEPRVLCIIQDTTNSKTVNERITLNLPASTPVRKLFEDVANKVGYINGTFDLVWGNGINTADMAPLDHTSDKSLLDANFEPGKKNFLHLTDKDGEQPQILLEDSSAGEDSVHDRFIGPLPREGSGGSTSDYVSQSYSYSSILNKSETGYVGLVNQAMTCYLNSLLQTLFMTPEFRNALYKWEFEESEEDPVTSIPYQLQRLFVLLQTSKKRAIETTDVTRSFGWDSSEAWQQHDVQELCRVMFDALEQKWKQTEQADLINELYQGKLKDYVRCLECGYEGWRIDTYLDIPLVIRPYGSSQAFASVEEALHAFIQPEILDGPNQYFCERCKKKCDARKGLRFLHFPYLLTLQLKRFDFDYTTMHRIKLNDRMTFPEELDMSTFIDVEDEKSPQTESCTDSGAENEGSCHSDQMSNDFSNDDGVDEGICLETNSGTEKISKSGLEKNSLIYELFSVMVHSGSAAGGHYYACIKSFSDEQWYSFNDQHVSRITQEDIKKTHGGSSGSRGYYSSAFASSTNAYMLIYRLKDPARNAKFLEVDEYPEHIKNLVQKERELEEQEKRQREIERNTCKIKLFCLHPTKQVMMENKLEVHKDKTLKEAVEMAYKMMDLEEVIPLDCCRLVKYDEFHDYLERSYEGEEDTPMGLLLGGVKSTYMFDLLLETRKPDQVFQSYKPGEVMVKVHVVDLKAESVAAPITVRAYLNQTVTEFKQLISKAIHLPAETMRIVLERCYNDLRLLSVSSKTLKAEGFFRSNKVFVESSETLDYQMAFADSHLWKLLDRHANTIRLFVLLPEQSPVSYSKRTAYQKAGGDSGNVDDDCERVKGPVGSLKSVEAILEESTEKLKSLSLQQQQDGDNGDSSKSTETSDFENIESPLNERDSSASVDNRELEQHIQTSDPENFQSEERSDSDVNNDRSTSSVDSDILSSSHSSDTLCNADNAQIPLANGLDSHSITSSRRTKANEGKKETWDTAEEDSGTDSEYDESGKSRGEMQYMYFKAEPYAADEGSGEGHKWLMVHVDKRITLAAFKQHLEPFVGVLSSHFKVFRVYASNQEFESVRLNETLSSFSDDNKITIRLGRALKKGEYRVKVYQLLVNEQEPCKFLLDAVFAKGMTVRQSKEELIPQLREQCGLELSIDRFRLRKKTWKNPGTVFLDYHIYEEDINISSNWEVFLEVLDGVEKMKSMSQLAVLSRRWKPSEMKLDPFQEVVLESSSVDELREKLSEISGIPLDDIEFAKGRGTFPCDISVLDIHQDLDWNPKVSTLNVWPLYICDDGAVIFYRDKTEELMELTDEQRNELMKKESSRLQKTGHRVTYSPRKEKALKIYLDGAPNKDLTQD
Outline: as §1

USP48 = biological target: T3, USP48 (UniProt Q86UV5)
T3 sequence (whole entry): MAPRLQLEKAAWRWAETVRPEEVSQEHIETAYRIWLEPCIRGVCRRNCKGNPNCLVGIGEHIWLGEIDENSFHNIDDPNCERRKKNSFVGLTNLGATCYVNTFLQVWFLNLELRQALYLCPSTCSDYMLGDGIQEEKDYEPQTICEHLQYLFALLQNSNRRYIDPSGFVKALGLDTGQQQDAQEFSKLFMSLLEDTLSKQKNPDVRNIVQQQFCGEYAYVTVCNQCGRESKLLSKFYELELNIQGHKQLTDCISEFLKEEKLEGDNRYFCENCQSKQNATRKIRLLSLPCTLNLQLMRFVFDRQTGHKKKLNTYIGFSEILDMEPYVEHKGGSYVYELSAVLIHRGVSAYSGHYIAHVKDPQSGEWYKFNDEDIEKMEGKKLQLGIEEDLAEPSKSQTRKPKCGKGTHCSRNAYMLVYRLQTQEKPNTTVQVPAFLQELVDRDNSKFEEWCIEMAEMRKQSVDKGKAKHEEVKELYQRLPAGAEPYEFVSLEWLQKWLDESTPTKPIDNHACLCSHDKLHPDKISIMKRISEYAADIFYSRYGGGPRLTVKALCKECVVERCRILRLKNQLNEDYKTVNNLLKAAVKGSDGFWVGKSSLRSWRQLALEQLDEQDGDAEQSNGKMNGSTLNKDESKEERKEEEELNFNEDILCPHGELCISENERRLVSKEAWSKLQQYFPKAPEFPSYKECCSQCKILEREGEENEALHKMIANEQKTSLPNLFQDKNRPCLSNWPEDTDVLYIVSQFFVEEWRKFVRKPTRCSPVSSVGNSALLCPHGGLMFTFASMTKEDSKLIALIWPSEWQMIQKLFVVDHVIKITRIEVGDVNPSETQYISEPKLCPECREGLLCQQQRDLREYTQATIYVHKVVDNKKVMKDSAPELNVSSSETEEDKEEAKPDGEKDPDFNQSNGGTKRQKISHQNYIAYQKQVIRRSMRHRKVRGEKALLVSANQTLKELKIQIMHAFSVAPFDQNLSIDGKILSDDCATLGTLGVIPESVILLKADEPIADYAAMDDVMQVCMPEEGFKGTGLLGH
Outline: as §1

USP5 = biological target: T4, USP5 (UniProt P45974)
T4 sequence (whole entry): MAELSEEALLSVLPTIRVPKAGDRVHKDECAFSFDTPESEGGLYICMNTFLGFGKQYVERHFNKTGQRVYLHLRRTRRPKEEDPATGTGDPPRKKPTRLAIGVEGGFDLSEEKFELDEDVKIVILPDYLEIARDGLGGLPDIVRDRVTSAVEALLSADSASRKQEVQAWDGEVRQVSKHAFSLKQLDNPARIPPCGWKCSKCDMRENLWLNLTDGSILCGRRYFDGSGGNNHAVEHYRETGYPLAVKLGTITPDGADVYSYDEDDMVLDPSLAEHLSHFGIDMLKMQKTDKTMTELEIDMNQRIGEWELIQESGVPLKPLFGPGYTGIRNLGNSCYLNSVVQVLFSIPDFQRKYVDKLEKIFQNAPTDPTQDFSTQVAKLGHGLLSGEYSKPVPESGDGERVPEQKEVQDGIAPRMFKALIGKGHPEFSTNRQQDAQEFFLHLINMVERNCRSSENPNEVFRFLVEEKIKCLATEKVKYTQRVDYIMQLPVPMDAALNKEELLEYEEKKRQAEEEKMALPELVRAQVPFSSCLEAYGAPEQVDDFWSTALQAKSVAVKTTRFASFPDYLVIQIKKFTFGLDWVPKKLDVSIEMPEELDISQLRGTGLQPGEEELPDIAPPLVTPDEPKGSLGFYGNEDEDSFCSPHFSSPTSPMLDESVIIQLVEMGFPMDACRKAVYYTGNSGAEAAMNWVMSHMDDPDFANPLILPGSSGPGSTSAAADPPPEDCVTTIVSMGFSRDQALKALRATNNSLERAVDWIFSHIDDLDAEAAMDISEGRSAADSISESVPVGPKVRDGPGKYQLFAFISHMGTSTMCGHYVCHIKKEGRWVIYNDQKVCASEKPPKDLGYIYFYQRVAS
Outline: as §1

USP54 = USP54 (UniProt Q70EL1)
Outline: as §1

USP7 = USP7 (UniProt Q93009)
Outline: as §1

USP8 = biological target: T5, USP8 (UniProt P40818)
T5 sequence (whole entry): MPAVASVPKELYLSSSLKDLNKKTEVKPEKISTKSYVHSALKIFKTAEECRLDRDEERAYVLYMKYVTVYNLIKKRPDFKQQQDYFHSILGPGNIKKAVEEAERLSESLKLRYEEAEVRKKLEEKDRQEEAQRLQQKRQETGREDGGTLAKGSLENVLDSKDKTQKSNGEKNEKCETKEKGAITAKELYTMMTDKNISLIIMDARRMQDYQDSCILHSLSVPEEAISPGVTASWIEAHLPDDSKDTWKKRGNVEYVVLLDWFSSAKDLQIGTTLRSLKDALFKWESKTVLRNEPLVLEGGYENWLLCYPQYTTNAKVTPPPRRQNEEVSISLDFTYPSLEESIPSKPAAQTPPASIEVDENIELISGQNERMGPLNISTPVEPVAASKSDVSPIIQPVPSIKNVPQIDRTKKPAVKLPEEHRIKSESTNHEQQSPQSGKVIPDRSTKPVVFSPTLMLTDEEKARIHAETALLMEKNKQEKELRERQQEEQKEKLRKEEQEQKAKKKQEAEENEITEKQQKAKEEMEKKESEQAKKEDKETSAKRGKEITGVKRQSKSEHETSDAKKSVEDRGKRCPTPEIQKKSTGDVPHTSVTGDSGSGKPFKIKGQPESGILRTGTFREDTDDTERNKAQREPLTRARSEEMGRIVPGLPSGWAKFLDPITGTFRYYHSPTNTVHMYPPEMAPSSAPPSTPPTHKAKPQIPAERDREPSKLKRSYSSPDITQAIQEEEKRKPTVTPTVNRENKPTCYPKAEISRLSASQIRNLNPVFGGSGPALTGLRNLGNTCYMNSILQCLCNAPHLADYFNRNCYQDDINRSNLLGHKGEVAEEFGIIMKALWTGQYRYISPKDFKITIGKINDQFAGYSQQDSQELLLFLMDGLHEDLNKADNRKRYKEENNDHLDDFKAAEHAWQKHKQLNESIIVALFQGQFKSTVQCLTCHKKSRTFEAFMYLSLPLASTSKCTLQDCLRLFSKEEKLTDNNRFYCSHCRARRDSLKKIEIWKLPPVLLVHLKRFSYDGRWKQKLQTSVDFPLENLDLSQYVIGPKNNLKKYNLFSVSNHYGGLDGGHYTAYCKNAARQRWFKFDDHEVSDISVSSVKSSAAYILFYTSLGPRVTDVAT
Outline: as §1

Measured: log2 ratio of Biotin-Ahx-Ub-VS probe labelling

USP54, sequence (Q70EL1 whole entry): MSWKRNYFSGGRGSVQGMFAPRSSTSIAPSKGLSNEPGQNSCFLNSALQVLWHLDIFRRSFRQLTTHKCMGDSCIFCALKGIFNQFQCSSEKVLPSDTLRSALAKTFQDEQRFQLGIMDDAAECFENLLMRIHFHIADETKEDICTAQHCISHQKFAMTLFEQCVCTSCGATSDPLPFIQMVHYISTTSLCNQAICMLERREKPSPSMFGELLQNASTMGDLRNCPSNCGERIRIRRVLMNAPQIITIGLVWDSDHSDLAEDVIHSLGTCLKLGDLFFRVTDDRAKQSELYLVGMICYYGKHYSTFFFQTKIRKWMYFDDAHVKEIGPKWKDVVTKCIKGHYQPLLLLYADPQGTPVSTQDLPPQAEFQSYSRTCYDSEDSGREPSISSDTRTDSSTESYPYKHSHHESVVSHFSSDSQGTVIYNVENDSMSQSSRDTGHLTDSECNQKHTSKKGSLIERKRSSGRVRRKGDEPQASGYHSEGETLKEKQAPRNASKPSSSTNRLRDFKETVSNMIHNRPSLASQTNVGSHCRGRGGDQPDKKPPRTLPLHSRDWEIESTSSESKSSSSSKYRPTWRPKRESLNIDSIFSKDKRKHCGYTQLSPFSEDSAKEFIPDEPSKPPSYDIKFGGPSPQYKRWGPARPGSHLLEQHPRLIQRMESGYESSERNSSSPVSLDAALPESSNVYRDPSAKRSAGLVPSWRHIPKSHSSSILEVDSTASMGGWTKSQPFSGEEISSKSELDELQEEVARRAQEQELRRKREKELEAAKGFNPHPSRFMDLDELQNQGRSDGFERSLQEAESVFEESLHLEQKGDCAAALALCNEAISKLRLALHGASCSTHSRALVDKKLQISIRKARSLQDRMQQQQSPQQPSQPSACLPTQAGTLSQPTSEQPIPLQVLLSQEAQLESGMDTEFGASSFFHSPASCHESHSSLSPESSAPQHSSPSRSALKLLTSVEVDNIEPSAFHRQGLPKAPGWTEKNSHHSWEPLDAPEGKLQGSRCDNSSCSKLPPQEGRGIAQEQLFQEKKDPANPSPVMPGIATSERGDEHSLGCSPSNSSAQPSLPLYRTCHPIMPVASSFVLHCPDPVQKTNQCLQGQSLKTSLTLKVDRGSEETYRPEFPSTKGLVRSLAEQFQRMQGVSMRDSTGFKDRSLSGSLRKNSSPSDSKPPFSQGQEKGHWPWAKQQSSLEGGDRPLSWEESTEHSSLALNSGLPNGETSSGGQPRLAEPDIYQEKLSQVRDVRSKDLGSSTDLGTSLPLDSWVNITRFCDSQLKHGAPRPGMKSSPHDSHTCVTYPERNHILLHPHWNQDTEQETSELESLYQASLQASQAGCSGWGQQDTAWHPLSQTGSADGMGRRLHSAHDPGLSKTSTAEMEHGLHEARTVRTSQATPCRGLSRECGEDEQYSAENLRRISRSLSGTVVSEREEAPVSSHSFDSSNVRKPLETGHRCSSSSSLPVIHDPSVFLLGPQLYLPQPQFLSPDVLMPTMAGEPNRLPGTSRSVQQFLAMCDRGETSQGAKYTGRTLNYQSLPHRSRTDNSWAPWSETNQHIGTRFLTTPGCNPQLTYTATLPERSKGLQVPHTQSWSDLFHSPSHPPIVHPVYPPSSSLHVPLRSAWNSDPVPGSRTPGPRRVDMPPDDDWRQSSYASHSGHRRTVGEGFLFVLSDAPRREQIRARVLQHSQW
USP46, sequence (P62068 whole entry): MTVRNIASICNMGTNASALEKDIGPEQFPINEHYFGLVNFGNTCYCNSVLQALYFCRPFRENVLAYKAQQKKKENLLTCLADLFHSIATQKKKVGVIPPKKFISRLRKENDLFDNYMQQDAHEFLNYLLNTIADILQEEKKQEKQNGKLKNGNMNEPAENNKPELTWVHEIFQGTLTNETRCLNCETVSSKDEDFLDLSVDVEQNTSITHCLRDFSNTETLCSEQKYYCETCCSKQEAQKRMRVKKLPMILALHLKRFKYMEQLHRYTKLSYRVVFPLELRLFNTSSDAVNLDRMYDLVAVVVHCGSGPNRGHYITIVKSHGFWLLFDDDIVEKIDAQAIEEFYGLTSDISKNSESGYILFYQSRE
USP7, sequence (Q93009 whole entry, looked up): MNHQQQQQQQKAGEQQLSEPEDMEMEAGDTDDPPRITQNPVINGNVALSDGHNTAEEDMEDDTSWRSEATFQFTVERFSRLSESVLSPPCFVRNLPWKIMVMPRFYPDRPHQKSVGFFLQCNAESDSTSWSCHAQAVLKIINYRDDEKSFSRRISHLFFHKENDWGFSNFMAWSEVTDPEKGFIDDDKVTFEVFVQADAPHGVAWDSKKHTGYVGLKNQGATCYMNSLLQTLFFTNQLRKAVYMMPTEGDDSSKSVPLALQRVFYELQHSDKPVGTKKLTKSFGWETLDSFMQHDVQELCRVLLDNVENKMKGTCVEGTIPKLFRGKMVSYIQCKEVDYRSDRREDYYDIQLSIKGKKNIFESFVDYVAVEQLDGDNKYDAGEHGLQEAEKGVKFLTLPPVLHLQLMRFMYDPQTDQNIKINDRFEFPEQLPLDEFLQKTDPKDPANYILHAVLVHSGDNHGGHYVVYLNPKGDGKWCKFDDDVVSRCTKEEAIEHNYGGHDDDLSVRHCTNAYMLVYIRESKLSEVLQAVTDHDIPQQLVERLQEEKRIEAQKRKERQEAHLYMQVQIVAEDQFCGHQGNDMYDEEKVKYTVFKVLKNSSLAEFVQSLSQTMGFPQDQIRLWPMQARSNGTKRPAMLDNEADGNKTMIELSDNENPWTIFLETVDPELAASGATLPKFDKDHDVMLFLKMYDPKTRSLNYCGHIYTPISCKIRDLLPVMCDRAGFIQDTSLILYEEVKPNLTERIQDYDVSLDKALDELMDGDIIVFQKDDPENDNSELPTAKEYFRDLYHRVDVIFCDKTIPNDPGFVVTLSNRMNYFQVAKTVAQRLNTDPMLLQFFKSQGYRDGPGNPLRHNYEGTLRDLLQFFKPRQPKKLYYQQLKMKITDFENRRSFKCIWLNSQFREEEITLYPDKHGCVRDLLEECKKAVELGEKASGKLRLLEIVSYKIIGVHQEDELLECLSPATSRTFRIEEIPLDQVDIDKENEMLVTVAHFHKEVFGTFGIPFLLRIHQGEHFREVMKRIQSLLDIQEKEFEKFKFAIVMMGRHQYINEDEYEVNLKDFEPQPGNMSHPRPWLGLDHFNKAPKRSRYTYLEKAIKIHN

CN(C)S(=O)(=O)c1ccccc1CNC(=O)CCl
inactive: USP42 0.185 | USP46 0.0777 | USP47 -0.336 | USP48 -0.169 | USP5 0.419 | USP54 0.535 | USP7 -0.218 | USP8 -0.15
